# Screening data as filed in PubChem BioAssay.
# TRHR enhancer-1: allosterically enhances the human TRH receptor. P34981. TRHR cells, fluo-8 calcium fluorescence, EC20 TRH enhancement. enhancement, % at 2 µM. hit rate 0.66% among 360,000. AID 493056; in the data active = enhancement above about 30%
#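 TRHR-expressing cells loaded with fluo-8 calcium dye were read kinetically (ex 480/em 530) during compound addition, then stimulated with an EC20 of TRH (10 nM final). Enhancement of the Gq-mediated intracellular calcium response was scored.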
# D1 antag: human D1 dopamine receptor antagonism | P21728 | AID 504652 | HEK293 TREx D1 cells, calcium flux, dopamine EC80; hits give low values | hit rate 3.2% among 360,000 | activity change, negative = inhibition, % at 10 µM; in the data active = activity change below about -30%
# Target sequence (P21728 whole entry, looked up): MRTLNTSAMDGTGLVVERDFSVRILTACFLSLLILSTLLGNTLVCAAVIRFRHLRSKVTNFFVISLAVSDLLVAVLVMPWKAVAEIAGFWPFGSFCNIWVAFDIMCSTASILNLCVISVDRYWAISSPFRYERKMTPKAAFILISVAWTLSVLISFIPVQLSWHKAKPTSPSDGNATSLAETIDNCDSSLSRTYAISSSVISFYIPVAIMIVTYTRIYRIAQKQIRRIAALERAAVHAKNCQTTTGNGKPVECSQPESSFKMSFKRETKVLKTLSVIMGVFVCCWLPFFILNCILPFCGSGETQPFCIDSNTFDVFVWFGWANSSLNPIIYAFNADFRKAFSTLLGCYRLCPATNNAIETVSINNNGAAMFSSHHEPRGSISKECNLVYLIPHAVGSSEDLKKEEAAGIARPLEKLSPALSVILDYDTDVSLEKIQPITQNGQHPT
#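 After overnight tetracycline induction at 30 C, force-coupled D1 HEK293 cells took up a no-wash calcium dye at room temperature. Compounds were added and monitored 180 s, and the response to EC80 dopamine was then recorded.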
# TRHR agonist-1: TRH receptor (human) agonism; TRHR cells, calcium flux fluo-8, FDSS agonist mode; activation, % at 2 µM; hit rate 0.18% among 360,000; AID 493084; P34981; in the data active = activation above about 30%
#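 TRHR-expressing cells, plated overnight in medium with 10% serum, were loaded with fluo-8 calcium dye at room temperature. After a 10 s baseline, library compound was pin-added and calcium release was recorded kinetically (ex 480/em 530) as agonist response.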
# D1 ag: activates the human D1 dopamine receptor | P21728 | HEK293 T-REx D1 cells, calcium flux, agonist mode | activation, % at 2 µM | hit rate 1% among 360,000 | AID 504660; in the data active = activation above about 30%
#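 Agonism was scored from calcium flux recorded over 180 s (1 read/s) after pintool compound addition, following a 10-cycle baseline. Cells were inducible force-coupled HEK293 TREx D1, plated overnight at 30 C and loaded with no-wash calcium dye.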
# LDHA inh: LDHA (human) enzyme inhibition; purified LDHA, NADH/diaphorase-resazurin fluorescence; hits give low values; activity change, % (values are at about 110 or 230 µM); P00338; hit rate 0.15% among 480,000; AID 1347041; in the data active = activity change below about -30%; inconclusive = mostly about -25% to -30%
#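 Remaining NADH was detected by diaphorase (0.133 mg/mL) converting 37 µM resazurin to fluorescent resorufin, read at 0 and 20 minutes. The preceding 5-minute room-temperature reaction used 2 nM LDHA, 0.2 mM sodium pyruvate and 0.06 mM NADH at pH 7.4.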
# D1 potentiator: enhances dopamine response at the human D1 receptor | P21728 | HEK293 TREx D1 cells, calcium flux, dopamine EC20 potentiation | potentiation, % at 10 µM | hit rate 0.036% among 360,000; in the data active = potentiation above about 30%
# TRHR enhancer-2: human TRH receptor allosteric enhancement confirmation; shares compounds with TRHR enhancer-1; TRH receptor cell assay, enhancer confirmation qHTS; activity change, negative = inhibition, % at 46.1 µM; 970 tested, under 10 active; AID 493076;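 also: compound effect scored on response to added TRH at EC20 of 10 nM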
# TRHR agonist-2: human TRH receptor agonism confirmation. hit rate 8% among 970. Potency, µM (highest dose often 46.1 µM), actives largely listed as activators. TRHR-expressing cells, agonist activation read-out. shares compounds with TRHR enhancer-1; also: nearly all actives have a fitted effect of over 75% in size
# Hits are given with their value; - = inactive; ? = inconclusive; . = not tested or not shown; ! = not active in a repeat. Compounds with a hit are over-represented: about 3.6% of the library has one in this group of screens. Unless noted, calls follow the shape of the dose curve; as a rule, active = well fitted curve in the direction sought with a large enough effect; inconclusive = small, poorly fitted or top-dose-only effect, or another doubt; inactive = no such curve, though single readings can be large; an effect the other way counts as inactive or inconclusive.
SMILES,TRHR enhancer-1,D1 antag,TRHR agonist-1,D1 ag,LDHA inh,D1 potentiator,TRHR enhancer-2,TRHR agonist-2
COc1cc([N+](=O)[O-])c2nccnc2c1,44,-,-,-,-,-,-,-
CC(=O)Nc1ccc(C(=S)NCC2(N(C)C)CCCCC2)cc1,-,-,-,-,-,-,.,.
COc1ccc(Cn2nnnc2CN(CCCN2CCOCC2)Cc2cc3cc(OC)ccc3[nH]c2=O)cc1,43,-,-,-,-,-,-,-
Cc1ccc(-c2nc3ccccc3n2Cc2cccc(F)c2)o1,.,.,.,.,-,.,.,.
CC(C)(C)c1nc(CN2CCCC2)cs1,.,.,.,.,-,.,.,.
CC(C)N(Cc1cnn(C)c1)Cc1nc(COc2ccccc2)no1,-,-,-,-,-,-,.,.
Cn1c2c(c(=O)n(C)c1=O)C(C(F)(F)F)(C(F)(F)F)N=C(c1ccccc1Cl)N2,-,.,-,-,-,-,.,.
CCOC(=O)c1ccccc1NC(=O)Cn1c(=O)c2c(OCC)c(CC)cnc2n(C)c1=O,.,.,.,.,-,.,.,.
O=C(N/N=C/c1c(O)n(Cc2ccccc2)c(=O)c2ccccc12)c1cccnc1,-,-,30,47,-,-,-,21µM
CCOC(=O)c1ccccc1NC(=O)CSc1nc(=O)[nH]c2c1CCCC2,-,.,-,-,-,-,.,.
Cc1ccc(S(=O)(=O)NCc2ccc(C(=O)NC3CCCCC3)cc2)cc1,77,-,-,-,-,-,-,-
COc1ccc(CCNC(=O)CSc2nc(N)c(C#N)c(-c3cccs3)c2C#N)cc1OC,-,-,141,-,-,-,-,-
O=C(O)C1=C[C@@H](c2csc3ccccc23)C[C@@H](OCCCCO)O1,49,-,-,-,-,-,-,-
O=S(=O)(c1cccs1)N1CN(Cc2ccccc2)c2nc3ccccc3nc21,56,-,-,-,-,-,-,-
Cc1ccccc1NC(=O)/C(C#N)=C/c1ccsc1,-,-,-,-,-,-,.,.
S=C(NCCc1ccccc1)N/N=C/c1ccccc1Br,.,.,.,.,-,.,.,.
COc1ccc(NC(=O)CN2CCN(c3ccccc3F)CC2)c(OC)c1,-,-,-,-,-,-,.,.
CCN(CC)N=Nc1ccc(S(N)(=O)=O)cc1,58,-,-,-,-,-,-,-
CCCC1(C(=O)OCC)NC(c2ccc(O)cc2)C2C(=O)N(c3ccc4c(c3)OCCO4)C(=O)C21 (stereo not drawn),-,-,-,-,-,-,.,.
CN1CCN(S(=O)(=O)c2cccc(C(=O)Oc3ccc(C(C)(C)C)cc3)c2)CC1,50,-30,-,-,-,-,-,-
O=C(CCc1cccnc1)Nc1ccc(Cl)cc1F,.,.,.,.,-,.,.,.
Cc1ccc(S(=O)(=O)NC(C)c2ccccc2)cc1[N+](=O)[O-] (stereo not drawn),58,-,-,-,-,-,-,-
CC(CC12CC3CC(CC(C3)C1)C2)NCc1ccccc1O (stereo not drawn),-,-,-,-,-,-,.,.
O=C1/C(=C/c2ccccc2)Nc2ccccc21,-,-,49.9,50.0,-,-,-,16.4µM
Cc1cccc(C)c1NC(=S)N1CCC(c2ccccc2)C1 (stereo not drawn),49,-,-,-,-,-,-,-
SMILES,TRHR enhancer-1,D1 antag,TRHR agonist-1,D1 ag,LDHA inh,D1 potentiator,TRHR enhancer-2,TRHR agonist-2
COCCCNc1oc(-c2ccc(COc3cccc(C)c3)o2)nc1C#N,.,.,.,.,-,.,.,.
COc1ccccc1NC(=O)CC1COc2ccccc2O1 (stereo not drawn),47,-,-,-,-,-,-,-
COc1ccc(Cn2c(O)c(/C=N/NC(=O)c3cccnc3)c3ccccc3c2=O)cc1,-,-,57,90,-,-,-,21µM
CCOC(=O)c1cc(-c2ccccc2)n(CC(=O)NC(C)(C)C)c1C,57,-,-,-,-,-,-,-
Cn1cc(S(=O)(=O)c2cccc(Cl)c2)c(=O)c2cc(F)c(N3CCN(c4ccccc4)CC3)cc21,59,-,-,-,-,-,-,-
N#Cc1c2n(c(=O)n(CCOc3ccccc3F)c1=O)CCC2,.,.,.,.,-,.,.,.
O=C(c1ccc(F)cc1)C1CCN(C(=O)Nc2ccccc2Cl)CC1,50,-,-,-,-,-,-,-
CC(=O)c1ccc(N2CCN(C(=O)c3cccs3)CC2)c(F)c1,-,-,-,-,-,-,-,-
COc1cccc(/C=C2\SC(=S)N(C(C)C(=O)NC3C=CS(=O)(=O)C3)C2=O)c1 (stereo not drawn),50,-,-,-,-,-,-,-
CC(NC(=O)C1CC1c1ccccc1)C1CC2CCC1C2 (stereo not drawn),.,.,.,.,-,.,.,.
COc1cc(NC(=O)[C@@H](NC(=O)N2CCn3c2nc2ccccc23)C(C)C)cc(OC)c1,43.2,-,-,-,-,-,-,-
Cc1ccccc1NC(=O)CSc1nc(N)c(C#N)c(-c2cccs2)c1C#N,-,-,-,-,-,-,.,.
Cc1nc(N2CCOCC2)c(C#N)c(C)c1Br,-,-,-,-,-,-,.,.
Cc1cc(C(=O)NCCN2CCOCC2)ccc1[N+](=O)[O-],45,-,-,-,-,-,-,-
CNc1c(NC(=O)Nc2ccc(F)cc2)c(=O)oc2ccccc12,.,.,.,.,-,.,.,.
CCCC(=O)NC(C)c1nc2ccccc2n1CC (stereo not drawn),44.8,-,-,-,-,-,-,-
COc1ccc(-n2cc(C(=O)N(CCN(C)C)Cc3ccccc3)c3ccccc3c2=O)cc1,74,-,-,-,-,-,-,-
CN(C)NC(=S)Nc1cccc(C(F)(F)F)c1,-,-,-,-,-,-,.,.
C(#CCN1CCN(CC#CCOCCOCc2ccccc2)CC1)COCCOCc1ccccc1,.,.,.,.,-,.,.,.
O=C(CC12CC3CC(CC(Br)(C3)C1)C2)NCCc1ccccc1,.,.,.,.,-,.,.,.
COc1ccc(C(=O)C2CCN(C(=O)c3ccc(C)cc3)CC2)cc1,-,-,-,-,-,-,.,.
Cc1c(NC(=O)CN2C(=O)NC(C)(c3ccccc3)C2=O)c(=O)n(-c2ccccc2)n1C (stereo not drawn),48,-32,-,-,-,-,-,-
Cc1ccc(C(=O)CCNc2cccc(Br)c2)o1,66,-,-,-,-,-,-,-
Nc1nccnc1C(=O)NCCc1cccc2cccnc12,.,.,.,.,-,.,.,.
CC(O)c1cccc(NC(=O)CCCc2ccccc2)c1 (stereo not drawn),-,-,-,-,-,-,.,.
CC(C)Cn1nc(C(=O)N2CCCC(c3nc4ccccc4s3)C2)c2ccccc2c1=O (stereo not drawn),.,.,.,.,-,.,.,.
O=C(CN1CCCC1)N1c2ccccc2Sc2ccc(C(F)(F)F)cc21,-,-,-,-,-,-,.,.
